# TRPV1 agonist = agonists of human vanilloid receptor 1 (TRPV1); Q8NER1; 0.19% of 320,000 active; AID 540275; activation, % at 8.33 µM; TRPV1-expressing cells, Fluo-8 calcium influx, agonist mode; in the data active = activation above about 80%; inconclusive = between about 30% and that limit
#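 TRPV1-expressing cells were cultured overnight at 35.5C and loaded with Fluo-8 calcium dye for 40 to 90 min at room temperature. After a 10 s baseline, compound was added and calcium influx was read kinetically for 3 min (ex 480/em 520 nm).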
# RORg inh = blocks mouse ROR gamma transcriptional activity | P51450 | Drosophila S2 Gal4-RORgamma UAS-luciferase reporter, 20 h | Potency, µM (doses to about 53.6 µM), actives largely listed as inhibitors | 5.4% of 310,000 active | AID 2551; note: nearly all actives have a fitted effect of over 60% in size
# Target sequence (P51450 whole entry, looked up, the tested form may be a part): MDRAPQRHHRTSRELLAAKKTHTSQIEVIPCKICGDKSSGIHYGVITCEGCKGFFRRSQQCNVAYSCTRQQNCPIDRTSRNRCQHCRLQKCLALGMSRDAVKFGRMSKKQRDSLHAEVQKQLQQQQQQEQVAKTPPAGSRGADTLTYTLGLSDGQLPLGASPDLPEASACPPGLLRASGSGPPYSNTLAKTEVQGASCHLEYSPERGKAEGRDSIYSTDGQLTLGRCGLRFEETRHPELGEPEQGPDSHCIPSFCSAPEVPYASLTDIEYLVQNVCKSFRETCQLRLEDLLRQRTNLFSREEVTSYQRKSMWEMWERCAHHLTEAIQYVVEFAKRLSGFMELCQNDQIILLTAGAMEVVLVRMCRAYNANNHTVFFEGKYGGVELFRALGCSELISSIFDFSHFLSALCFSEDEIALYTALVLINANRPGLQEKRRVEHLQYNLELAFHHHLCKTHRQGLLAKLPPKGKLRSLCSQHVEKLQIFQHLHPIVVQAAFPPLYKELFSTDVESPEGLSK
#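 Drosophila Schneider cells stably carrying a metallothionein-driven Gal4 DBD–ROR gamma fusion and a UAS-Photinus luciferase reporter were exposed to compound for 1 hr, then induced with copper sulfate (700 uM final) for 20 hr at ambient temperature before luminescence reading.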
# TRPV1 PAM = potentiators of human vanilloid receptor 1 (TRPV1); Q8NER1; TRPV1-expressing cells, Fluo-8 calcium influx, capsaicin EC20 potentiation; potentiation, % at 8.33 µM; 0.02% of 320,000 active; AID 540277; in the data active = potentiation above about 80%; inconclusive = between about 30% and that limit
#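 Cells expressing TRPV1 were dye-loaded with Fluo-8 and read kinetically: 10 s baseline, 3 min after compound (agonist portion), then 2 min after EC20 capsaicin (allosteric enhancer portion). Calcium-bound dye fluorescence at 480/520 nm.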
# uPA generation = inhibitors of cell surface uPA generation. cell surface uPA generation assay, qHTS. Potency, µM (titrated, usually from 38.3 µM), usual class: inhibitors. 0.31% of 330,000 active. AID 540303; active = well fitted inhibition curve with a large enough effect; inconclusive = small, poorly fitted or top-dose-only effect; inactive = no such curve, though single readings can be large or run the other way; tested in mouse RAW 264.7 cells; note: nearly all actives have a fitted effect of over 55% in size
# Gal4-VP16 FLuc = inhibits Gal4-VP16 luciferase reporter, ROR gamma counter-screen; Drosophila S2 Gal4-VP16 UAS-luciferase, luminescence, 20 h; Potency, µM (doses to about 53.6 µM), usual class: inhibitors; AID 2546; 3.5% of 310,000 active;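 note: Gal4-VP16 expression switched on by copper sulfate through the metallothionein promoter; nearly all actives have a fitted effect of over 50% in size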
# Hits are given with their value; 0 = inactive; ? = inconclusive; - = no result given; [ ] = remark or other dose. An excerpt weighted towards active compounds, which were near 5.8% of everything screened. Unless noted, calls come from the whole dose curve; as a rule, active = well fitted curve in the direction sought with a large enough effect; inconclusive = small, poorly fitted or top-dose-only effect, or another doubt; inactive = no such curve, though single readings can be large; an effect the other way counts as inactive or inconclusive.
SMILES,TRPV1 agonist,RORg inh,TRPV1 PAM,uPA generation,Gal4-VP16 FLuc
COc1ccc(-c2nc3cnc(N4CCN(C)CC4)nc3n(CCC#N)c2=O)cc1,-,0,-,-,0
O=C(CSc1nnc(-c2ccc3c(c2)OCO3)o1)Nc1ncc(C(F)(F)F)cc1Cl,0,4µM,0,0,?
COc1ccc(CN(C(=O)Cn2nnc(-c3ccc(C)o3)n2)C(C(=O)NCC2CCCO2)c2ccco2)cc1 (configuration not stated),0,5µM,0,0,7.1µM
CC(=O)O[C@H]1C[C@@]2(C)[C@H](C[C@@H](O)[C@H]3[C@@]4(C)CC[C@@H](O)[C@@H](C)[C@H]4CC[C@@]32C)C1=C(CCC=C(C)C)C(=O)O,-,0,-,-,0
CCNC(=O)C(=O)NCC(c1ccc2c(c1)OCO2)N1CCOCC1 (configuration not stated),0,0,0,0,?
COC(=O)c1ccc2c(=O)n(CCCCCC(=O)O)c(=O)[nH]c2c1,0,10µM,0,0,16µM
CN=c1sc2c(n1C)C(=O)c1ccccc1C2=O,-,-,-,0,-
Cc1ccccc1OCC(=O)O/N=C(\N)Cc1cccs1,?,0,0,0,0
Cc1cc(C)c(S(=O)(=O)N2CCCC(C(=O)NC3CC3)C2)c(C)c1 (configuration not stated),0,0,0,0,0
Cc1nc(-c2ccc(C(F)(F)F)cc2)sc1C(=O)NN,0,4.5µM,0,0,3.5µM
O=C(NC(=S)Nc1ccc(N2CCCCC2)cc1)c1ccc2c(c1)OCCO2,0,3.5µM,0,0,5µM
Cc1ccc(C)c(NC(=O)C2CCCN(S(=O)(=O)c3ccc4[nH]c(=O)ccc4c3)C2)c1 (configuration not stated),0,0,0,0,0
Cc1nn(Cc2ccc(C(=O)Nc3ccc(C(=O)OC(C)C)cc3)o2)c(C)c1Cl,0,1.58µM,0,0,0
CC(=O)c1ccc(N2CCN(C(=S)Nc3cc(C)ccc3C)CC2)cc1,?,?,0,0,?
Cc1ccc(NC(=O)CN2C(=O)NC3(CCCCCC3)C2=O)cc1Cl,?,-,0,?,-
COc1ccccc1-n1c(CNC(=O)c2cccs2)n[nH]c1=S,0,0,0,0,0
COC(=O)/C=C1/S/C(=N/NC(=O)c2ccccc2)NC1=O,0,2.8µM,0,0,0
Nc1[nH]n2c(=O)c3c(nc2c1N=Nc1ccccc1)CCCC3,0,0,0,0,0
COc1ccc(C(=O)Nc2ccc3ncccc3c2)cc1,91,?,0,0,?
Cc1ccc(C(=O)c2ccccc2C(=O)O)c(O)c1,-,0,-,0,0
CCC(C)C(NC(=O)OC(C)(C)C)C(=O)NC1COC2CC(n3ccc(=O)[nH]c3=O)OC12 (configuration not stated),-,0,-,-,0
O=C(NCc1ccccc1)c1cccc(COc2cccc(Cl)c2)c1,0,0,0,0,0
C=CCNC(=S)NNc1nc2sc3c(c2c(=O)[nH]1)CC(C)(C)OC3,0,5.6µM,0,0,10µM
Cc1ccccc1C(=O)NC(=S)N(C)C1CCCCC1,0,?,0,0,2.82µM
O=C(Cn1ncc(Cl)c(Cl)c1=O)N1CCOCC1,0,0,0,0,0
SMILES,TRPV1 agonist,RORg inh,TRPV1 PAM,uPA generation,Gal4-VP16 FLuc
O=[N+]([O-])c1c(Nc2ccccn2)cc(Cl)c2nonc12,0,12.6µM,0,0,8.91µM
Cc1ccc(OCC(=O)c2cc(C)c(C)cc2C)c([N+](=O)[O-])n1,0,11µM,0,0,?
COCCNC(=O)c1c[nH]c2ccc(S(=O)(=O)N3CCOCC3)cc2c1=O,0,0,0,0,0
Cc1cccc(CSCCNC(=S)Nc2ccccc2)c1,?,5.62µM,0,0,5.62µM
O=C(NNC(=S)Nc1ccccc1)C1CC1,0,?,0,0,0
Cc1ccccc1OCC(=O)Nc1ccccc1-c1ccccc1NC(=O)COc1ccccc1C,0,?,0,0,0
Cc1cc(OCc2cc(C(=O)N(C)C3CCOC3)no2)cc(C)c1Cl (configuration not stated),82.5,0,0,0,0
CN(c1ccc(C(=O)NCCCn2ccnc2)cc1)S(C)(=O)=O,0,0,0,0,0
CS/C(N)=N/N=C/c1c(O)ccc2ccccc12,0,0.89µM,0,0,7.1µM
CCN(CC(=O)NCCc1ccc(S(N)(=O)=O)cc1)Cc1nc2cc(OC)c(OC)cc2c(=O)[nH]1,0,0,0,0,0
COc1cccc(C(=O)NCCS(=O)(=O)N2CCC3(CC2)OCCO3)c1,0,-,0,0,-
CC(=O)c1cccc(CN2CCN(C(C)C)C(CCO)C2)c1 (configuration not stated),0,0,0,0,0
Cc1cccc(N2CCN(C(=O)CCCSc3nc4ccccc4[nH]3)CC2)c1C,0,?,0,0,22µM
Cc1cccc(-c2nnc(NC(=O)c3ccc(Cl)cc3)o2)c1,0,1.41µM,0,-,1.41µM
CCCCCC(=O)NNC(=O)c1c(O)c2ccccc2n(CC)c1=O,0,0,0,0,0
CC(=O)OC(C=C(C)C)C/C(C)=C/COc1c2ccoc2cc2oc(=O)ccc12 (configuration not stated),-,-,-,0,-
CCCCCNC(=O)c1ccc2c(=O)n(CCCOCC)c(=S)[nH]c2c1,0,0,0,0,0
CCOC(=O)c1cc(C(=O)OCC)cc(-n2cc(O)c(C(=O)OCC)n2)c1,0,?,?,-,11µM
COc1ccccc1C(=O)N/C(=N/c1nc(C)cc(C)n1)Nc1ccccc1,-,10µM,-,0,?
Cn1cnnc1SCC(=O)c1c(N)n(Cc2ccccc2)c(=O)n(C)c1=O,0,0,0,0,0
Cc1ccc(NC(=S)N2CCc3[nH]c4ccccc4c3C2)cc1,0,6.31µM,0,0,0
O=C(NNC(=O)c1cc(-c2cccc(Br)c2)nc2ccccc12)c1csc(N2CCOCC2)n1,0,-,0,0,-
Clc1ccc(-n2ncc3c(NCC4CCCO4)ncnc32)cc1 (configuration not stated),0,0,0,10µM,0
CCN(c1ccccc1)S(=O)(=O)c1ccc(C(=O)Nc2nnc(-c3ccco3)o2)cc1,0,0.1µM,0,?,0
CCOc1ccc(C(=O)Nc2cccc3ncccc23)cc1Cl,0,0[1.91 µM],0,0,0
CC1(C)CC2CC(C)(CN2S(=O)(=O)c2ccc(C(=O)Nc3ccc(S(=O)(=O)N4CCOCC4)cc3)cc2)C1 (configuration not stated),0,?,0,0,?
Cc1cccc(NC(=S)NNC(=O)c2cc3c(s2)CCC(C)C3)c1C (configuration not stated),0,18µM,0,0,?

# Screening results (PubChem BioAssay)
